Measurements reported in PubChem BioAssay.
Active and inactive are the calls of the source. No rule for the calls is given here.

Assay: inhibition of 3D7 malaria parasite growth – strain 3D7 (AID 2306);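 also: 0% = DMSO wells and 100% = chloroquine plus artemisinin control wells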
Details: P. falciparum 3D7 erythrocytic growth, LDH absorbance, 72 h; at 2 µM; active compounds read high

| Structure (SMILES) | growth inhibition |
| --- | --- |
| COc1cc2nc(C)nc(Nc3ccc(Oc4ccccc4)cc3)c2cc1OC | 101% (active) |
| Cc1ccc(CN(Cc2ccc(C(=O)N(C)C)cc2)Cc2ccc3c(c2)OCCO3)cc1C | 91% (active) |
| Cc1cc(CN2CC[C@H](NC(=O)c3ccc(Cl)c(Cl)c3)C2)ccc1OCCCN(C)C | 99% (active) |
| O=C(Nc1cccc(-c2csc(-c3nc4ccccc4[nH]3)c2)c1)c1ccoc1 | 96% (active) |
| CCC[C@@H]([C@@H](CC1CCCCC1)C(=O)NC(C(=O)Nc1nccs1)C(CC)c1ccccc1)N(O)C=O (some centres not stated) | 89% (active) |
| FC(F)(F)c1ccc2nc(-c3ccc(-c4ccc(CNCc5cnn(-c6ccccc6)n5)cc4)s3)[nH]c2c1 | 100% (active) |
| CN1CCN(CC(=O)Nc2cccc(-c3cccc(-c4nc5ccc(F)cc5[nH]4)c3)c2)CC1 | 100% (active) |
| CN(C)c1ccc(CN2CCC(NC(=O)c3ccc(-c4ccc(N(C)C)cc4)s3)CC2)cc1 | 93% (active) |
| CN1CCC(NCc2cccc(-c3ccc(S(=O)(=O)NCCN4CCCC4)s3)c2)CC1 | 91% (active) |
| CC(C)Oc1cccc(-c2ccc(C(=O)NCC3CCCN(Cc4cccc(C(F)(F)F)c4)C3)s2)c1 (configuration not stated) | 91% (active) |
| Cc1cc(NN=Cc2ccc(F)cc2)c2cccc(C)c2n1 | 100% (active) |
| N#Cc1cccc(Nc2nccc(NCC(O)c3ccc(C(F)(F)F)cc3)n2)c1 (configuration not stated) | 102% (active) |
| NC(=NCCc1ccccc1Cl)c1ccc2ccccc2c1 | 88% (active) |
| CCOC(=O)c1cncc(/C=C/c2cc(C)cnc2N)c1 | 86% (active) |
| O=[N+]([O-])c1cccc(CNCC2CCN(Cc3ccc(C(F)(F)F)cc3)CC2)c1 | 101% (active) |
| CCOC(=O)COc1cccc(CNc2ccc3nc(N)nc(N)c3c2)c1 | 100% (active) |
| CS(=O)(=O)c1ccc(CCNCc2ccc(-c3ccc(CN(C(=O)C4CCCC4)C4CCN(Cc5ccccc5)CC4)cc3)nc2)cc1 | 91% (active) |
| CNS(=O)(=O)CCNCc1ccc(-c2ccc3ncnc(Nc4ccc(OCc5ccccc5)cc4)c3c2)o1 | 101% (active) |
| CC(C)c1ccc(NC(=O)c2ccc(C(=O)NCC3CCN(CC4CCCCC4)CC3)cc2)cc1 | 92% (active) |

| Structure (SMILES) | growth inhibition |
| --- | --- |
| CCCNCc1ccc(-c2ccc(CN(CCOC)C(=O)c3cscn3)cc2)nc1 | 99% (active) |
| CCNc1cc(C(=O)N[C@@H](Cc2ccccc2)[C@H](O)CN[C@H](C)C(C)(C)C)cc(N2CCCCS2(=O)=O)c1 | 95% (active) |
| O=C(Nc1ccc(C(=O)N2CCN(CCN3CCN(c4cccc(C(F)(F)F)c4)CC3)CC2)cc1)c1ccc(C(F)(F)F)cc1 | 95% (active) |
| O=C(/C=C/c1ccc(Cl)c(Cl)c1)N1CCN(C(=O)Nc2ccc(C(F)(F)F)cc2)CC1 | 98% (active) |
| Cc1[nH]c(C)c(-c2ccc(-c3ccc(F)cc3)nc2)c(=O)c1Br | 97% (active) |
| Cc1nc(N)nc(N)c1OCCCOc1ccccc1Br | 94% (active) |
| FC(F)(F)c1ccc2nc(-c3cccc(-c4ccc(CNCC5CCCO5)cc4)c3)[nH]c2c1 (configuration not stated) | 99% (active) |
| Cc1noc(C)c1-c1cccc(CNCc2ccc(-c3ccc(-c4nc5c(C)cccc5[nH]4)cc3)cc2)c1 | 102% (active) |
| Cc1cc(C2CCN(CCCCNC(=O)c3ccc(-c4ccc(C(F)(F)F)cc4)cc3)CC2)c(C)cc1OCCO | 99% (active) |
| COC(=O)c1cccc(CN(CCC(O)(C(F)(F)F)C(F)(F)F)C(=O)CC2CCCC2)c1 | 98% (active) |
| Cc1[nH]c(C)c(-c2ccc(-c3ccccc3C(F)(F)F)nc2)c(=O)c1Br | 97% (active) |
| CCNc1cc(C(=O)N[C@@H](Cc2ccccc2)[C@H](O)CNCc2cc(C#N)ccc2OC)cc(N2CCCC2=O)c1 | 85% (active) |
| CO/C(=C\C=C\c1cc2cc(Cl)c(Cl)cc2[nH]1)C(=O)NCCCNC12CC3CC(CC(C3)C1)C2 | 99% (active) |
| O=c1[nH]c2ccc(Nc3nccc(NCCc4ccccc4)n3)cc2[nH]1 | 101% (active) |
| COc1ccc2nccc([C@@H](O)CN3CCC(NCc4ccc5c(c4)NC(=O)CO5)CC3)c2c1 | 99% (active) |
| CCOC(=O)c1ccc(NC(=O)Nc2ccc(-c3ccc(-c4nc5ccc(C(F)(F)F)cc5[nH]4)cc3)cc2)cc1 | 102% (active) |
| Cc1cccc2[nH]c(-c3ccc(-c4cccc(CN5CCCC5CN)c4)cc3)nc12 (configuration not stated) | 91% (active) |
| COc1ccc(NC(=O)/C=C/c2ccccc2Cl)cc1OCCN1CCC(N2CCCCC2)CC1 | 101% (active) |
